# According to PubChem BioAssay (NCATS):
# Inconclusive results are not listed. Entries that show only a call come without a potency. Active and inactive are the calls of the source. Calls follow the shape of the dose curve; as a rule, active = well fitted cell-killing curve with a large enough effect; inconclusive = small, poorly fitted or top-dose-only effect, or effect the other way; inactive = flat fitted curve, though single readings scatter.
# Assay: Cell Viability - LYMP2-003 (AID 965);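 also: cells exposed to compounds for 24 h before reading; nearly all actives have a fitted effect of over 50% in size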
# Settings: LYMP2-003 lymphoblastoid cell viability; series mostly up to 92.2 µM
# Source text: NIH Chemical Genomics Center [NCGC]
# NIH Molecular Libraries Screening Centers Network [MLSCN]
# National Institutes of Environmental Health Sciences [NIEHS]
# National Toxicology Program [NTP]
# We have developed a 1536-well cell-based assay for quantitative high throughput screening (qHTS) against a number of cell lines to determine in vitro cytotoxicity of small molecules. This particular assay uses a human lymphoblastoid cell line (LYMP2-003) purchased from Coriell Institute for Medical Research.
# NCGC Assay Protocol Summary:
# The CellTiter-Glo luminescent cell viability assay (Promega) is a homogeneous method to measure the number of viable cells in culture. The end point readout of this assay is based on quantitation of intracellular ATP, an indicator of metabolic activity, using the luciferase reaction. Luciferase catalyzes the oxidation of beetle Luciferin to oxyluciferin and light in the presence of ATP. The luminescent signal is proportional to amount of ATP present.
# Using the CellTiter-Glo luminescent cell viability assay, the amount of cellular ATP was measured in the lymphoblastoid cell line with complete culture medium following compound treatment for 24 hours. The assay was performed in opaque white Kalypsys 1536-well plates. In the screen, tetraoctylammonium bromide was used as positive control. Library compounds were measured for their ability to cause acute toxicity in the cell line, as reflected by a decrease in intracellular ATP levels, in a concentration-dependent manner. […] AC50 values were determined from concentration-response data modeled with the standard Hill equation.
# qHTS protocol for CellTiter Glo lymphoblastoid cellular assay
# [Step] [Parameter] [Value] [Description]
# 1. Reagent; 5 uL; 2500 lymphoblastoid cells/well
# 2. Time; 5 hr; 37 C incubation
# 4. Controls; 23 nL; Tetraoctylammonium bromide 6.4pM to 92 uM
# 5. Time; 24 hr; 37 C incubation
# 6. Reagent; 5 uL; CellTiter Glo reagent
# 7. Time; 30 min; Room Temperature
# 8. Detection; Luminescence; Viewlux plate reader
# Keywords: cell viability, cytotoxicity, lymphoblastoid cell line, luminescence, NTPHTS, NTPHTS_NCGC, NIEHS, DSSTox, MLSMR, MLSCN, NIH Roadmap, qHTS, NCGC
# Potency is read from the fitted curve at half-maximal effect.
row,Compound,Potency
1,CCCCCCCCc1ccc(O)cc1,inactive
2,CCCCOC(=O)c1ccccc1C(=O)OCc1ccccc1,inactive
3,Nc1ccc(Cl)cc1N,inactive
4,O=[N+]([O-])c1cc([N+](=O)[O-])c2ccccc2c1,inactive
5,O=[N+]([O-])c1c2ccccc2cc2ccccc12,inactive
6,CCOP(=O)(NC(C)C)Oc1ccc(SC)c(C)c1 (stereo unspecified),inactive
7,Nc1ccc([N+](=O)[O-])cc1,inactive
8,O=[N+]([O-])c1c(Cl)c(Cl)cc(Cl)c1Cl,inactive
9,O=S(=O)(c1ccc(Cl)cc1)c1ccc(Cl)cc1,inactive
10,O=C(O)COc1ccccc1,inactive
11,C1CCC(NC2CCCCC2)CC1,inactive
12,CCOCCOC(C)=O,inactive
13,CC(=O)[O][Hg][c]1ccccc1,1580 nM (active)
14,Nc1ccc(Sc2ccc(N)cc2)cc1,inactive
15,Nc1ccc(Cl)cc1,inactive
16,CN(C)[C@@H]1C(=O)C(C(N)=O)=C(O)[C@@]2(O)C(=O)C3=C(O)c4c(O)cccc4[C@@](C)(O)[C@H]3[C@H](O)[C@@H]12,inactive
17,CCCCC(CC)COC(=O)c1ccccc1C(=O)OCC(CC)CCCC (stereo unspecified),inactive
18,COC(C)(C)CCCC(C)C/C=C/C(C)=C/C(=O)OC(C)C (stereo unspecified),inactive
19,O=C(O)C(Cl)Cl,inactive
20,CC(C)(O)C(=O)Nc1ccc([N+](=O)[O-])c(C(F)(F)F)c1,inactive
21,COc1ccc(C(c2ccc(OC)cc2)C(Cl)(Cl)Cl)cc1,inactive
22,CN(C)NC(=O)CCC(=O)O,inactive
23,c1cc2ccc3cccc4ccc(c1)c2c34,inactive
24,C=CC(=O)NCNC(=O)C=C,inactive
25,Cc1cc(O)ccc1Cl,inactive
26,OCCCBr,inactive
